Experimental data as given in the supplement of paper PMC6607015.
Counter-ions that a name gives are not always drawn.

Legend:
Settings in all cases: compound concentration in added solution (µM; 5 µl added to 20 µl cells): 10; 18 h
A431 [1] = assay: LBPA endosome anti-LBPA integrated intensity (sum per cell), Z-score; higher = more LBPA staining
In short: (§1)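 Each value is a Z-score normalised in AcuityXpress from per-cell integrated LBPA or filipin intensity, taken over the whole cell or within LBPA endosomes. Duplicate 384-well imaging plates held 5 µl of 10 µM compound solution, onto which 3,500 HeLa MZ or A431 cells in 20 µl were seeded per well. After 18 h the cells were fixed in 4% PFA, stained with 6C4 anti-LBPA antibody, filipin, propidium iodide and CellTracker green, imaged four times per well at 20× and segmented in MetaXpress.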

HeLa MZ [2] = assay: as above
In short: as §1

A431 [3] = assay: whole-cell filipin (free cholesterol) integrated intensity, Z-score; higher = more cholesterol staining
In short: as §1

HeLa MZ [4] = assay: as above
In short: as §1

A431 [5] = assay: filipin (cholesterol) integrated intensity within LBPA endosomes, Z-score; higher = more cholesterol in LBPA endosomes
In short: as §1

HeLa MZ [6] = assay: as above
In short: as §1

| Compound | LBPA endosome anti-LBPA integrated intensity (z-score) (A431 [1]) | LBPA endosome anti-LBPA integrated intensity (z-score) (HeLa MZ [2]) | whole-cell filipin (z-score) (A431 [3]) | whole-cell filipin (z-score) (HeLa MZ [4]) | filipin (z-score) (A431 [5]) | filipin (z-score) (HeLa MZ [6]) |
| --- | --- | --- | --- | --- | --- | --- |
| CC1CC(OC(=O)C(O)c2ccccc2)CC(C)(C)N1C (centres undefined) [Eucatropine hydrochloride] | -0.612 | -0.981 | -0.351 | -0.392 | -0.513 | -0.342 |
| CCCCC[C@H](O)/C=C/[C@@H]1[C@@H](C/C=C\CCCC(=O)O)[C@@H](O)C[C@H]1O [Dinoprost trometamol] | -0.294 | -0.303 | -0.632 | -0.582 | -0.462 | -0.236 |
| CCCCCCC[N+](CC)(CC)CCCCc1ccc(Cl)cc1 [Clofilium tosylate] | -0.496 | -0.791 | -0.98 | -1.56 | -0.614 | -0.77 |
| O=C(N[C@H](CO)[C@H](O)c1ccc([N+](=O)[O-])cc1)C(Cl)Cl [Chloramphenicol] | -0.509 | -0.731 | -0.952 | -1.01 | -0.558 | -0.762 |
| CCCNC(=O)NS(=O)(=O)c1ccc(Cl)cc1 [Chlorpropamide] | -0.658 | -1.65 | -0.845 | -0.558 | -0.591 | -0.571 |
| C[C@H](CS)C(=O)N1CCC[C@H]1C(=O)O [Captopril] | -0.394 | -0.389 | -0.482 | 0.478 | -0.442 | -0.261 |
| NCCCC(O)(P(=O)(O)O)P(=O)(O)O [Alendronate sodium] | -0.662 | -1.69 | -0.705 | -0.128 | -0.56 | -0.588 |
| CCOC(=O)OC(C)OC(=O)[C@@H]1N2C(=O)[C@@H](NC(=O)[C@H](N)c3ccccc3)[C@H]2SC1(C)C (some centres undefined) [Bacampicillin hydrochloride] | -0.503 | -1.29 | -0.749 | -0.787 | -0.467 | -0.528 |
| COc1ccc2c(c1)c(CC(=O)OCC(=O)O)c(C)n2C(=O)c1ccc(Cl)cc1 [Acemetacin] | -0.545 | -0.702 | -1.02 | -0.542 | -0.556 | -0.644 |
| CC1=C(CC(=O)O)c2cc(F)ccc2/C1=C\c1ccc([S+](C)[O-])cc1 (centres undefined) [Sulindac] | -0.696 | -1.83 | -0.98 | -1 | -0.655 | -0.701 |
| CC(COc1ccccc1)N(CCCl)Cc1ccccc1 (centres undefined) [Phenoxybenzamine hydrochloride] | -0.295 | -0.519 | -0.105 | 0.141 | -0.396 | -0.505 |
| CCC1(c2ccccc2)NC(=O)N(C)C1=O (centres undefined) [Mephenytoin] | -0.412 | -0.524 | -0.0979 | -0.325 | -0.496 | -0.516 |
| CC[C@H]1OC(=O)[C@H](C)[C@@H](O[C@H]2C[C@@](C)(OC)[C@@H](O)[C@H](C)O2)[C@H](C)[C@@H](O[C@@H]2O[C@H](C)C[C@H](N(C)C)[C@H]2O)[C@](C)(O)C[C@@H](C)[C@@H]2N[C@@H](COCCOC)O[C@H]([C@H]2C)[C@]1(C)O [Dirithromycin] | -0.436 | -0.0354 | -0.786 | -0.252 | -0.507 | -0.38 |
| Clc1cccc(Cl)c1NC1=NCCN1 [Clonidine hydrochloride] | -0.318 | -0.0581 | -0.585 | -0.0901 | -0.436 | -0.268 |
| CC(C)(Oc1ccc(C2CC2(Cl)Cl)cc1)C(=O)O (centres undefined) [Ciprofibrate] | -0.486 | -0.255 | -0.125 | -0.278 | -0.419 | -0.482 |
| O=C1OCCN1/N=C/c1ccc([N+](=O)[O-])o1 [Furazolidone] | -0.473 | -0.0304 | -0.00282 | 0.522 | -0.483 | -0.65 |
| Nc1nc2ccc(OC(F)(F)F)cc2s1 [Riluzole hydrochloride] | -0.418 | -0.758 | -0.48 | -0.459 | -0.501 | -0.474 |
| O=C1c2c(O)cccc2Cc2cccc(O)c21 [Anthralin] | -0.344 | 0.592 | 0.169 | 2.01 | -0.334 | -0.134 |
| CNCC[C@@H](Oc1ccccc1C)c1ccccc1 [Tomoxetine hydrochloride] | -0.073 | -0.709 | 0.0322 | -0.417 | -0.072 | -0.0592 |
| NS(=O)(=O)c1cc(C(=O)O)cc(N2CCCC2)c1Oc1ccccc1 [Piretanide] | -0.606 | -1.16 | -0.2 | 0.517 | -0.411 | -0.576 |
| O=C1CCc2cc(OCCCCc3nnnn3C3CCCCC3)ccc2N1 [Cilostazol] | -0.386 | -0.0616 | -0.68 | -0.703 | -0.49 | -0.5 |
| Cc1ccc2c(c1)c1c3n2CCNC3CCC1 (centres undefined) [Pirlindole mesylate] | 0.0753 | 0.024 | 0.654 | 0.474 | 0.437 | 0.263 |
| CCc1nn(CCCN2CCN(c3cccc(Cl)c3)CC2)c(=O)n1CCOc1ccccc1 [Nefazodone HCl] | 0.334 | 2.39 | 0.625 | 0.969 | 0.483 | 1.14 |
| Nc1ccc(S(=O)(=O)NC(=O)c2ccccc2)cc1 [Sulfabenzamide] | -0.476 | -1.38 | -0.453 | -0.0901 | -0.451 | -0.401 |
| CN1CCC[C@@H]1CCO[C@](C)(c1ccccc1)c1ccc(Cl)cc1 [Clemastine fumarate] | 2.28 | 0.882 | 0.619 | -0.348 | 2.73 | 1.84 |

| Compound | LBPA endosome anti-LBPA integrated intensity (z-score) (A431 [1]) | LBPA endosome anti-LBPA integrated intensity (z-score) (HeLa MZ [2]) | whole-cell filipin (z-score) (A431 [3]) | whole-cell filipin (z-score) (HeLa MZ [4]) | filipin (z-score) (A431 [5]) | filipin (z-score) (HeLa MZ [6]) |
| --- | --- | --- | --- | --- | --- | --- |
| CN1CCN(c2c(F)cc3c(=O)c(C(=O)O)cn(CCF)c3c2F)CC1 [Fleroxacin] | -0.492 | -0.0484 | -0.0639 | 0.23 | -0.354 | -0.239 |
| OCCOCCN1CCN(C2=Nc3ccccc3Sc3ccccc32)CC1 [Quetiapine] | -0.603 | 0.201 | -0.454 | -0.549 | -0.515 | -0.0994 |
| CC(=O)[C@@]1(O)CC[C@H]2[C@@H]3C[C@H](C)C4=CC(=O)C=C[C@]4(C)[C@@]3(F)[C@@H](O)C[C@@]21C [Fluorometholone] | -0.292 | -0.618 | -0.262 | -0.2 | -0.289 | -0.522 |
| Cc1cc2c(cc1S(N)(=O)=O)S(=O)(=O)CCC2 [Meticrane] | -0.412 | -0.455 | -0.803 | -0.699 | -0.464 | -0.558 |
| CN1CCC(OC(c2ccccc2)c2ccccc2)CC1 [Diphenylpyraline hydrochloride] | 0.268 | 1.06 | 0.89 | 0.448 | 0.505 | 0.456 |
| CC(=O)NC[C@H]1CN(c2ccc(N3CCOCC3)c(F)c2)C(=O)O1 [Linezolid] | -0.619 | -0.712 | -0.597 | -0.713 | -0.583 | -0.674 |
| C1N2CN3CN1CN(C2)C3 [Methenamine] | -0.374 | 0.113 | -0.146 | 0.773 | -0.379 | -0.0431 |
| C[C@@H]1NC(=O)NC1=O [Methylhydantoin-5-(L)] | -0.307 | 0.559 | -0.263 | -0.142 | -0.411 | -0.338 |
| CN1CCN(C(c2ccccc2)c2ccccc2)CC1 [Cyclizine hydrochloride] | -0.35 | 0.424 | -0.0386 | -0.181 | -0.285 | 0.0272 |
| O=C(O)c1ccccc1Nc1cccc(C(F)(F)F)c1 [Flufenamic acid] | -0.586 | -0.521 | -0.734 | -0.685 | -0.54 | -0.632 |
| CCN(CC)C(=O)Nc1ccc(OCC(O)CNC(C)(C)C)c(C(C)=O)c1 (centres undefined) [Celiprolol HCl] | 0.0633 | 0.456 | -0.229 | -0.152 | -0.388 | -0.405 |
| Cn1c(=O)c2c(ncn2CC(=O)O)n(C)c1=O [Acefylline] | -0.332 | 0.383 | -0.237 | -0.0327 | -0.446 | -0.485 |
| NC[C@@H]1O[C@@H](O[C@H]2[C@H](O)[C@@H](O[C@H]3O[C@H](CO)[C@@H](O)[C@H](N)[C@H]3O)[C@H](N)C[C@@H]2N)[C@@H](O)[C@H](O)[C@H]1O [Kanamycin A sulfate] | -0.635 | -0.981 | -0.97 | -0.361 | -0.515 | -0.597 |
| CCOC(=O)n1ccn(C)c1=S [Carbimazole] | -0.395 | 0.106 | -0.405 | -0.308 | -0.513 | -0.531 |
| CN(C)CCOC(c1ccccc1)c1ccccc1.Cn1c(=O)c2[nH]c(Cl)nc2n(C)c1=O [Dimenhydrinate] | -0.457 | 0.504 | -0.514 | -0.355 | -0.463 | -0.165 |
| C=CCOC(Cn1ccnc1)c1ccc(Cl)cc1Cl (centres undefined) [Enilconazole] | -0.206 | -0.741 | 0.571 | 0.192 | -0.128 | -0.352 |
| CCC[C@@H]1C[C@@H](C(=O)N[C@@H]([C@H]2O[C@H](SC)[C@H](O)[C@@H](O)[C@H]2O)[C@@H](C)O)N(C)C1 [Lincomycin hydrochloride] | -0.565 | -0.696 | -0.903 | -1.08 | -0.504 | -0.682 |
| C=CCOc1ccccc1OCC(O)CNC(C)C (centres undefined) [Oxprenolol hydrochloride] | -0.0805 | 0.635 | 0.289 | 0.262 | -0.232 | -0.267 |
| CN(C(=O)CN(CCO)CC(=O)N(C)C(C)(C)Cc1ccccc1)C(C)(C)Cc1ccccc1 [Oxethazaine] | 1.71 | 0.996 | 1.26 | 0.298 | 1.53 | 2.17 |
| N=C(N)N/N=C/c1c(Cl)cccc1Cl [Guanabenz acetate] | 2.17 | 0.543 | 1.23 | -0.116 | 1.62 | 0.458 |
| Oc1c(I)cc(Cl)c2cccnc12 [Clioquinol] | -0.492 | -0.976 | -0.314 | 0.216 | -0.526 | -0.604 |
| CCOC(=O)c1ccc(OC(=O)CCCCCNC(=N)N)cc1 [Gabexate mesilate] | -0.44 | 0.019 | 0.196 | 0.0139 | -0.481 | -0.456 |
| CN1C(=O)CC(c2ccccc2)C1=O (centres undefined) [Phensuximide] | -0.488 | -0.914 | -0.489 | -0.774 | -0.376 | -0.653 |
| Cc1ccc(C(=O)c2ccc(CC(=O)O)n2C)cc1 [Tolmetin sodium salt dihydrate] | -0.35 | -0.0177 | -0.301 | -0.429 | -0.412 | -0.483 |
